Data published in PubChem BioAssay (NCATS).
Results filed as inconclusive are left out. A number with no mark means an inactive call. Activity calls are given as the source filed them. The call rests on the fitted dose curve; in most records, active means well fitted cell-killing curve with a large enough effect; inconclusive means small, poorly fitted or top-dose-only effect; inactive means no such curve, though single readings can be large or run the other way.

Assay: qHTS of pediatric cancer cell lines to identify multiple opportunities for drug repurposing: Primary screen for SJ-GBM2 cells (AID 1347091)
Conditions: SJ-GBM2 viability, CellTiter-Glo luminescence, 48 h; series mostly up to 46 µM
Text: Drug repurposing or repositioning has been offered as a strategy for drug development in oncology programs. This approach has special potential for childhood cancers and other rare or orphan diseases, where the expected return on new drug development has been a disincentive to pharmaceuticals.
In this project we exploit the poly-pharmacology of drugs to discover new indications via phenotypic screening of a panel of 19 well-characterized cell lines derived from solid tumors seen in children and adolescents. The goal is to identify approved drugs with previously unrecognized anticancer properties that has the potential to reveal new mechanisms and biological processes involved in carcinogenesis or drug resistance. We employed a titration-based paradigm (quantitative high-throughput screening or qHTS), where all compounds were tested at multiple concentrations for their effect on cell viability. Concentration-response curves (CRCs) were derived directly from the primary screen, and both potency and efficacy values were used to identify compounds with robust bioactivity profiles. We screened the NIH Chemical Genomics Center (NCGC) Pharmaceutical Collection (NPC) and Mechanism Interrogation Plate (MIPE) small molecule collections of approved and investigational compounds against these cell lines; and measured metabolically active cells after 48 hours of compound treatment as a proxy for cell viability.
Assay Submitter: Nathalia J. Martinez, National Center for Advancing Translational Sciences, National Institutes of Health, Rockville, MD, USA; email: natalia.martinez@nih.gov
[1] Shen, M et al. Quantitative high-throughput phenotypic screening of pediatric cancer cell lines identifies multiple opportunities for drug repurposing. Oncotarget 2017 Dec 19;9(4):4758-4772. PMID 29435139.
The cells were obtained from University of North Carolina (UNC), Pediatric Preclinical Testing Program (PPT), and Coriell Institute (CI).
qHTS cell viability assay:
Cells were assayed in growth media at a density of 500-1,000 cells/well. Five microliters of cells were dispensed into 1,536-well, white, solid-bottom, TC-treated plates (Greiner Bio One) using a multidrop dispenser and incubated at 37 degrees C, 5% CO2, under a humidified atmosphere for 5 hours. Twenty-three nanoliters of compounds and controls (neutral control DMSO or positive control bortezomib at final concentration of 2.3 µM) were subsequently transferred by Kalypsys pintool. For primary screens, the MIPE collection was tested at 11-point dilutions (final concentrations range from 0.78 nM to 46 µM) and the NPC collection at 8-point dilutions (final concentrations range from 0.59 nM to 46 µM). Compounds tested in follow-up screens were assayed at 11-point dilutions. Cells were incubated for 48 hours, followed by addition of 3 uL of CellTiter-Glo (Promega). After a 15 min incubation at room temperature, samples were analyzed for luminescence intensity using a ViewLux High-throughput CCD imager equipped with clear filters.
Potency means the concentration at half of the fitted maximal effect.

| SMILES | Potency | activity change, negative = cytotoxic |
| --- | --- | --- |
| COc1cc(C)c(C=CC(C)=CC=CC(C)=CC(=O)O)c(C)c1C | inactive | – |
| Nc1ncn([C@@H]2O[C@H](CO)[C@@H](O)[C@@H]2O)c(=O)n1 | 7.43 µM (active) | – |
| NC(=NCCCCCCN=C(N)N=C(N)Nc1ccc(Cl)cc1)N=C(N)Nc1ccc(Cl)cc1 | 13.2 µM (active) | – |
| CCCCC(=O)O[C@]1(C(=O)CO)[C@@H](C)C[C@H]2[C@@H]3CCC4=CC(=O)C=C[C@]4(C)[C@@]3(F)[C@@H](O)C[C@@]21C | inactive | – |
| C[C@H](NCc1ccc(OCc2cccc(F)c2)cc1)C(N)=O | 10.5 µM (active) | – |
| O=C(C=Cc1ccc(CN(CCO)CCc2c[nH]c3ccccc23)cc1)NO | 0.118 µM (active) | – |
| Cc1ncc(-c2ccnc(Nc3ccc(S(C)(=O)=O)cc3)n2)n1C(C)C | 1.32 µM (active) | – |
| C[C@H](NC(=O)C(C#N)=Cc1cccc(Br)n1)c1ccccc1 | 2.96 µM (active) | – |
| Nc1cccc2c1C(=O)N(C1CCC(=O)NC1=O)C2=O (stereo not given) | inactive | – |
| COc1cc(C(C)C)c(Oc2cnc(NC(CO)CO)nc2N)cc1I | inactive | – |
| C=C(C)[C@@H]1CC[C@]2(C)CC[C@]3(C)[C@H](CC[C@@H]4[C@@]5(C)CC[C@H](O)C(C)(C)[C@H]5CC[C@]43C)[C@@H]12 | inactive | – |
| COc1ccc(Nc2cc(-c3cnc(N)nc3)nc(N3CCOCC3)n2)cn1 | 4.18 µM (active) | – |
| C=C(C)[C@@H]1CC[C@]2(C(=O)O)CC[C@]3(C)[C@H](CC[C@@H]4[C@@]5(C)CC[C@H](O)C(C)(C)[C@@H]5CC[C@]43C)[C@@H]12 | 18.7 µM (active) | – |
| Cn1cc(CNCC2CCN(c3ncc(C(=O)NO)cn3)CC2)c2ccccc21 | 0.0743 µM (active) | – |
| CN1CCc2c(c3ccccc3n2Cc2ccc(C(=O)NO)cc2)C1 | 23.5 µM (active) | – |
| Cc1cc(-c2nnc3n2CCCCC3)c(C)n1-c1ccccc1 | inactive | – |
| O=[N+]([O-])c1cn2c(n1)OC[C@@H](OCc1ccc(OC(F)(F)F)cc1)C2 | inactive | – |
| CC[C@H]1OC(=O)[C@H](C)[C@@H](O[C@H]2C[C@@](C)(OC)[C@@H](O)[C@H](C)O2)[C@H](C)[C@@H](O[C@@H]2O[C@@H](C)C[C@H](N(C)C)[C@@H]2O)[C@](C)(O)C[C@@H](C)C(=O)[C@H](C)[C@@H](O)[C@]1(C)O | inactive | – |
| Cn1cc(-c2ccc3ncc(Cc4ccc5ncccc5c4)n3n2)cn1 | 0.0093 µM (active) | – |
| CC(C)(O)Cn1c(NC(=O)c2ccc(-c3cn[nH]c3)s2)nc2cc(CN3CCOCC3)ccc21 | 0.743 µM (active) | – |

| SMILES | Potency | activity change, negative = cytotoxic |
| --- | --- | --- |
| Oc1ccc([C@@H]2Oc3ccc(O)cc3[C@@H]3CCC[C@@H]32)cc1 | 13.2 µM (active) | – |
| CCCNC(=O)[C@H]1O[C@H]1C(=O)N[C@H](C(=O)N1CCC[C@@H]1C(=O)OC)C(C)CC (stereo not given in full) | 23.5 µM (active) | – |
| O=c1[nH]c(=O)n([C@H]2C[C@@H](O)[C@@H](CO)O2)cc1C=CBr | inactive | – |
| C=C1C(=O)O[C@H]2[C@@H]1CCC(C)=CCC[C@@]1(C)O[C@@H]21 | 8.33 µM (active) | – |
| CNC(=O)c1cccc(-c2ccc3c(N4CCOC[C@H]4C)nc(N4CCOC[C@H]4C)nc3n2)c1 | 0.105 µM (active) | – |
| O=C(C=CC#Cc1cccc(NS(=O)(=O)c2ccccc2)c1)NO | 1.66 µM (active) | – |
| Cc1[nH]c(C=C2C(=O)Nc3ccccc32)c(C)c1CCC(=O)O | 0.935 µM (active) | – |
| C[C@H](NC(=O)Cc1cc(F)cc(F)c1)C(=O)N[C@H](C(=O)OC(C)(C)C)c1ccccc1 | inactive | – |
| c1cc(N[C@@H]2CCNC2)nc(-c2cnc3ccc(-c4cn[nH]c4)cn23)c1 | 16.6 µM (active) | – |
| CC(C)(N)c1ccc(-c2nc3ccccc3nc2-c2ccccc2)cc1 | 23.5 µM (active) | – |
| C=CC(=O)Nc1ccc2ncnc(Nc3ccc(OCc4cccc(F)c4)c(Cl)c3)c2c1 | 0.0296 µM (active) | – |
| Oc1ccc(-c2ccc(-c3cc(Nc4cccc(CNC5CC5)c4)n[nH]3)cc2)c(O)c1 | 1.48 µM (active) | – |
| CC1(C)[C@H](O[C@H]2O[C@H](C(=O)O)[C@@H](O)[C@H](O)[C@H]2O[C@@H]2O[C@H](C(=O)O)[C@@H](O)[C@H](O)[C@H]2O)CC[C@@]2(C)[C@H]1CC[C@]1(C)[C@H]2C(=O)C=C2[C@H]3C[C@@](C)(C(=O)O)CC[C@]3(C)CC[C@]21C | inactive | – |
| CON=C(C(=O)N[C@@H]1C(=O)N2C(C(=O)O)=C(CSC(=O)c3ccco3)CS[C@H]12)c1csc(N)n1 | inactive | – |
| COC(=O)C=CC(=O)OC | inactive | – |
| Cn1cc(-c2cnn3c(N)c(Br)c([C@H]4CCCNC4)nc23)cn1 | 0.235 µM (active) | – |
| CC(C)c1cnn2c(NCc3ccccc3)cc(NCCCCCCN)nc12 | 16.6 µM (active) | – |
| COc1ccc(C(C)=O)c(O)c1 | inactive | – |
| CCC(C(=O)O)C1CCC(C)C(C(C)C(O)C(C)C(=O)C(CC)C2OC3(C=CC(O)[C@@]4(CC[C@](C)(C5CC[C@@](O)(CC)C(C)O5)O4)O3)C(C)CC2C)O1 (stereo not given in full) | 11.8 µM (active) | – |
| CCN1CCN(C(=O)N[C@H](C(=O)N[C@@H]2C(=O)N3C(C(=O)O)=C(CSc4nnnn4C)CS[C@@H]23)c2ccc(O)cc2)C(=O)C1=O | – | 24.4% [at 9.22 µM] |
